In the library only some 7.6% were active in any assay of this set; here they are far more common.
Cav3 T inh: human Cav3.2 channel inhibition, primary screen. 4% of 100,000 active. Cav3.2-expressing cells, Fluo-4 calcium fluorescence FDSS; stronger effect = lower value. O95180. AID 449739. B-score at 10 µM;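 active = single-dose well whose peak fluorescence ratio is a statistical outlier from its plate by either plate-standardised score or position-corrected B-score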
M1 agonist: agonists of M1 muscarinic receptor; CHO-M1 cells, Fluo-4 calcium fluorescence, agonist mode; stronger effect = higher value; B-score at 10 µM; 3% of 64,000 active; AID 626;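 active = fluorescence rise, raw or as B-score row- and column-corrected plate score, outside the 99.7% band of its plate's samples, either direction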
PLAP activator: activators of human placental alkaline phosphatase; P05187; 1.2% of 96,000 active; purified PLAP enzyme, luminescent substrate read-out; stronger effect = higher value; activation fold at 20 µM; in the data active = activation fold above about 2
M1 antagonist: antagonists of rat M1 muscarinic receptor | AID 628 | B-score at 10 µM | 3.4% of 64,000 active | P08482 | CHO-M1 cells, Fluo-4 calcium, ACh EC80 antagonist mode; stronger effect = lower value;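 active = calcium fluorescence response, raw or row-and-column corrected B-score, differing from the plate sample mean either way at a set confidence level, mostly lower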
Target sequence (P08482 whole entry, looked up): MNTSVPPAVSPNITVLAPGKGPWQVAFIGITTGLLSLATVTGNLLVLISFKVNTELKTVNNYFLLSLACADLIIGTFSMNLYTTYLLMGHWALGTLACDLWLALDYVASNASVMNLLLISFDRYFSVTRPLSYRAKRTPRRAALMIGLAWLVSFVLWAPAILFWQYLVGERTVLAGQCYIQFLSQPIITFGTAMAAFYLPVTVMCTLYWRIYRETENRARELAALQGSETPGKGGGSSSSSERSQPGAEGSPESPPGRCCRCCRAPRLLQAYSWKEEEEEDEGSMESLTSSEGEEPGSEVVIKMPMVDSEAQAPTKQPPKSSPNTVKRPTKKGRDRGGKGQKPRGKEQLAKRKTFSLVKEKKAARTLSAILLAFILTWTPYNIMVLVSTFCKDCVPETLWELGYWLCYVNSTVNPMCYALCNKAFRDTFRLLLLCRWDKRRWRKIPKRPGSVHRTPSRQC
Numbers without * were called inactive; nt = no result shown.

SMILES	Cav3 T inh	M1 agonist	PLAP activator	M1 antagonist
O=C(Nc1nnc(C2CC2)o1)c1ccc(S(=O)(=O)N2CCCc3ccccc32)cc1	nt	-0.0133	2.5*	0.158
O=C(CSc1nc2ccccc2s1)CSc1nc2ccccc2s1	-0.0621	nt	1.2	nt
CN(c1cccc(Cl)c1)S(=O)(=O)c1cccc(C(=O)NC2=NCCS2)c1	0.266	nt	1	nt
O=C1CC(N2CCN(Cc3ccc4c(c3)OCO4)CC2)C(=O)N1Cc1ccc(N2CCCC2=O)cc1 (centres undefined)	1.09	-0.202	1.2	-0.919
CC(C)n1c(SCC(=O)N2CCCc3ccccc32)nc2c1c(=O)n(C)c(=O)n2C	nt	0.655	nt	0.322
COc1ccc(N)cc1C#N	-0.00559	0.847	1.1	0.121
COC(=O)C1=C(C(=O)OC)[C@@H]2N(Cc3ccccc3)c3ccccc3[C@@]23C[C@@H](C(=O)OC)N(C(=O)NC(C)(C)C)C3=N1	-2.41	nt	nt	nt
COc1cc(CCC(=O)Nc2cc(Cl)ccc2N2CCN(C)CC2)cc(OC)c1OC	1.58	-0.0179	1.5	0.163
COc1ccc(OC)c2c1C(=O)c1ccccc1C2=O	-8.93*	nt	0.7	nt
CCCCCn1c(CN(C)Cc2ccccc2)nc2c1c(=O)n(C)c(=O)n2C	-2.87	0.0914	2*	0.156
COc1cc(C(=O)N2CCC(n3cnc4cc(F)ccc43)CC2)cc(OC)c1OC	2.34	-0.298	1.2	-0.91
Cn1cnnc1SCC(=O)Nc1ccc2nc(SCc3ccccc3F)sc2c1	0.118	nt	2*	nt
O=C1C2C3C=CC(C3)C2C(=O)N1/N=C/c1cc(Br)cc([N+](=O)[O-])c1O (centres undefined)	-2.54	nt	0.9	nt
CCCc1cc(-c2[nH]ncc2-c2ccc(C(=O)OCC)o2)c(O)cc1O	-0.0811	0.658	2.1*	0.503
Cc1csc(NC(=O)CSc2nc3ccccc3s2)n1	-7.01*	nt	1	nt
CCn1c(SCc2nc(-c3ccccc3)no2)nc2ccccc21	-3.4*	-0.694	1	0.0447
Cc1nc(Oc2ccc(Cl)cc2)c2oc3ccccc3c2n1	0.842	nt	1	nt
c1ccc(OCCSc2nnnn2-c2ccccc2)cc1	-5.96*	-0.444	0.7	-0.371
COc1ccc(O)c(/C=N\NC(=O)CCn2nnc3ccccc32)c1	0.63	nt	2.1*	nt
COc1ccc(/C=N/NC(=O)Cc2csc(Nc3cccc(C(F)(F)F)c3)n2)cc1C	-3.94*	nt	1	nt
NC(=O)Nc1ccc(F)cc1	0.63	nt	1	nt
CCN(CC)S(=O)(=O)c1ccc(C)c(NC(=O)COC(=O)c2ccc(C)c(S(=O)(=O)N3CCOCC3)c2)c1	-4.16*	nt	1.8	nt
COc1ccc(OC)c(NC(=O)Cc2coc3cc(C)cc(C)c23)c1	-1.44	nt	1	nt
CC1(C)Cc2c(C#N)c(N3CCN(C(=O)c4ccco4)CC3)nc(Cc3ccccc3)c2CO1	-4.55*	-0.149	1.3	0.0193
COc1ccc(C(c2nnnn2C(C)(C)C)N2CCN(c3nc4ccccc4s3)CC2)cc1 (centres undefined)	-5.26*	0.125	1.6	0.396
SMILES	Cav3 T inh	M1 agonist	PLAP activator	M1 antagonist
O=S(=O)(NCCSCc1ccc(Cl)cc1Cl)c1ccc2c(c1)OCCO2	-4.51*	nt	0.8	nt
O=C(Nc1ccccc1C(=O)NCCc1ccccc1)c1ccco1	0.45	nt	0.9	nt
N#CCSc1ncccc1-c1nc2ccccc2[nH]1	0.0968	nt	nt	nt
Cc1cc(N2CCN(C(c3ccccc3)c3ccc(Cl)cc3)CC2)n2ncnc2n1 (centres undefined)	nt	0.153	nt	-0.489
COc1cccc(Cn2nnc(C(=O)NCc3ccccc3Cl)c2N)c1	-3.91*	-0.479	0.6	-2.11
O=C(NCc1ccc(F)cc1)C1CCN(C(=O)NCc2ccccc2)CC1	0.581	-0.324	1	-0.238
CCOc1ccc(-c2nnc(-c3ccccc3)o2)cc1	-2.87*	nt	nt	nt
CCc1nnc(NC(=O)C2CC(=O)N(c3ccc(C)cc3)C2)s1 (centres undefined)	0.032	-0.0622	1.1	0.436
O=C(Cc1ccccc1)Nc1nc2ccccc2[nH]1	0.138	-0.0178	1	0.0184
Cn1c(=O)c2c(nc(Br)n2Cc2c(F)cccc2Cl)n(C)c1=O	nt	0.129	0.9	1.16
CCOC(=O)CSc1nnc(CSc2nc3sc4c(c3c(=O)[nH]2)CCCC4)n1-c1ccccc1	-5.95*	nt	1.2	nt
COCC(C)OC(=O)C(C#N)c1nc2ccccc2nc1N1CCN(Cc2ccccc2)CC1 (centres undefined)	-6.12*	-0.633	1.3	-1.89
N=C1C(c2nc3ccccc3[nH]2)=C(O)CN1c1ccccc1	-0.834	0.67	1.2	0.653
CC(C)c1noc2ncc(C(=O)c3cc(Cl)cc(Cl)c3O)cc12	-6.53*	nt	1.2	nt
CCCCOc1ccc(CNC(=O)NS(=O)(=O)c2ccc(OCC(C)C)cc2)cc1	-5.3*	nt	1.4	nt
